Test results: PubChem BioAssay (EPA / NIEHS)
The source made the active and inactive calls. How the source made its calls: active means hit-call score of the fitted dose curve at least 0.9, where 1 is the maximum; inactive means score below 0.9.

These compounds were tested on Cytochrome P450 (CYP1A2), CYP1A2 (gene 1544) (assay: LTEA_HepaRG_CYP1A2: Life Technologies and Expression Analysis (LTEA) Assay for Cytochrome P450 (CYP1A2) using HepaRG (AID 2283479;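 on AC50: TaqMan qRT-PCR transcript level normalized to ACTB GAPDH and POLR2A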)). Settings: mRNA level, 48 h; actives raise or lower the signal.
Protocol: LTEA_HepaRG is a cell based, multiplexed-readout assay that uses HepaRG, a human liver cell line, with measurements taken at 48 hours after chemical dosing on a 96-well plate.LTEA_HepaRG_CYP1A2 is one of 102 assay component(s) measured in the LTEA HepaRG cell culture assay. It is a marker of NR mediated metabolism.Data from the assay component LTEA_HepaRG_CYP1A2 was analyzed into 1 endpoint. This assay endpoint, LTEA_HepaRG_CYP1A2, was analyzed with bidirectional fitting relative to DMSO as the negative control and baseline of activity. Using a type of inducible reporter, measures of mRNA induction for gain or loss-of-signal activity can be used to understand regulation of transcription factor activity. To generalize the intended target to other relatable targets, this assay endpoint is annotated to the cyp intended target family, where the subfamily is xenobiotic metabolism.
A total of 1060 chemcials from the ToxCast library were tested in eight-point concentration-response experiments. Cell culture and cytotoxicity assays were conducted at Thermo Fisher Scientific's Custom Services facility (Madison, WI). A single lot of human HepaRG cells (Thermo Fisher Scientific, Frederick, MD) was used for the cell culture experiments. 96-well format collagen type I coated plates of human HepaRG cells were prepared using established methods. Briefly, cryopreserved HepaRG cells were thawed, plated at a density of approximately 100,000 cells/well in HepaRG Thaw, Plate, and General Purpose media (HPRG770, Thermo Fisher Scientific), and incubated for 48 hours. 0.5% DMSO was selected as vehicle control to balance the requisite need of DMSO in HepaRG cultures to maintain differentiation (for example, baseline metabolism, proportions of hepatocytes vs. cholangiocytes), while enabling further hepatic receptor pathway activation (for example, PXR and CAR) in response to chemical exposure. 48 hours after plating, the culture medium was replaced with HepaRG Serum-Free Incudtion Media. Cells were exposed to each test chemical in duplicate and maintained in CO2 incubators for another 48 hours. Chemical plates were thawed to room temperature and 200x concentrations of treatment groups were prepared. 8-point conentration-reponse curves were made with the highest exposure at 100 uM, followed by half-log dilutions, all in 0.5% DMSO. Each test plate contained variouse controls, induction positive controls (1mM phenobarbital), cytotoxicity positive controls ([…] aflatoxin B1), vehicle controls (0.5% DMSO), and total lysis controls (0.5% DMSO). Cell morphology images were taken using an Essen IncuCyte FLR automated microscope, with six 96-well plates imaged in about 24 minutes. Images were captured and exported and JPEG files. Spent culture media was transfered to black-well plates for the LDH assay, and remaining media was sorted at -80 C for later use. Cells were treated with RLT buffer and frozen until shipped for gene expression analysis. Total RNA was isolated from the cell suspension in 75 uL of Buffer RLT (Qiagen, Germantown, MD 20874) by Quintiles/Expression Analysis (Durham, NC) using a custom isolation procedure. Total RNA from each plate well was transferred to a preamplification plate. Fluidigm's 96.96 Dynamic ArrayTM (Fluidigm, Amsterdam, the Netherlands) technology was used for gene expression analyses by quantitative reverse transcription polymerase chain reaction (qRT-PCR, performed by Quintiles/Expression Analysis, Durham, NC)89. Standard TaqManTM Assays (Applied Biosystems/ThermoFisher Scientific, Foster City, CA) were used to assess the expression of 93 genes selected based on their selectivity and sensitivity to important hepatic receptors known to be modulated by environmental chemicals; importance in human hepatocyte functionality; and hepatotoxicity. […]

**Q.** With CC(=O)CC(C)(C)O as the compound, how does the outcome read?
**A.** The outcome was “inactive”.

**Q.** With Cc1cc(C)c(O)c(C)c1 as the compound, how does the outcome read?
**A.** Its outcome is “inactive”.

**Q.** With NC(=O)N1C(=O)C(C(=O)c2cc(Cl)cs2)c2cc(F)c(Cl)cc21 (stereo not given) as the compound, how does the AC50 read?
**A.** Its AC50 is 4.16 µM (active).

**Q.** Which outcome does the source give for CCC(=C(c1ccc(O)cc1)c1ccc(OCCN(C)C)cc1)c1ccccc1 here?
**A.** Its outcome is “inactive”.

**Q.** CC(C)CCCCCCOC(=O)CCCCC(=O)OCCCCCCC(C)C was tested. Which AC50 did it give?
**A.** The AC50 was 50 µM (active).

**Q.** Which outcome does the source give for CCCCCCCCC(=O)O here?
**A.** The outcome was “inactive”.

**Q.** CC(C)(C)c1ccc(O)c(C(C)(C)C)c1 was tested. Which AC50 did it give?
**A.** Its AC50 is 0.104 µM (active).

**Q.** OC1CCC(C2CCCCC2)CC1 (stereo not given) was tested. Which outcome did it give?
**A.** Its outcome is “inactive”.

**Q.** For CCCOC(=O)c1ccc(O)cc1, which outcome is on record?
**A.** The outcome was “inactive”.

**Q.** Which outcome does the source give for c1ccc2c(c1)Cc1ccccc1-2 here?
**A.** Its outcome is “inactive”.

**Q.** With CCCCCCCCCCCCN1CCCC1=O as the compound, how does the outcome read?
**A.** The outcome was “inactive”.

**Q.** Which outcome does the source give for c1ccc2c(c1)ccc1ccccc12 here?
**A.** Its outcome is “inactive”.

**Q.** CCCCC(CC)COC(=O)CCCCC(=O)OCc1ccccc1 (stereo not given) was tested. Which outcome did it give?
**A.** The outcome was “inactive”.

**Q.** With Nc1cccc2c(N)cccc12 as the compound, how does the AC50 read?
**A.** The AC50 was 20.1 µM (active).

**Q.** How did the AC50 turn out when CCc1nn(C2CCCCC2)c2cc(C3(C#N)CCC(C(=O)O)CC3)ccc12 (stereo not given) was run?
**A.** Its AC50 is 91 µM (active).

**Q.** Cc1oc(-c2ccccc2)nc1CCOc1ccc(C[C@H](Nc2ccccc2C(=O)c2ccccc2)C(=O)O)cc1 was tested. Which AC50 did it give?
**A.** The AC50 was 27.2 µM (active).

**Q.** CC(C)(C)c1cccc(C(C)(C)C)c1O was tested. Which outcome did it give?
**A.** The outcome was “inactive”.

**Q.** Which outcome does the source give for CC[C@H](c1ccc(O)cc1)[C@@H](CC)c1ccc(O)cc1 here?
**A.** The outcome was “inactive”.

**Q.** COc1ccc([N+](=O)[O-])cc1N was tested. Which AC50 did it give?
**A.** The AC50 was 50 µM (active).

**Q.** For COCC(C)OCC(C)O (stereo not given), which outcome is on record?
**A.** The outcome was “inactive”.

**Q.** CN(C)C=O was tested. Which outcome did it give?
**A.** The outcome was “inactive”.

**Q.** How did the AC50 turn out when O=C(O)Cc1cc(I)c(Oc2cc(I)c(O)c(I)c2)c(I)c1 was run?
**A.** The AC50 was 0.0864 µM (active).

**Q.** C[C@@H]1C[C@H]2[C@@H]3CCC4=CC(=O)C=C[C@]4(C)[C@@]3(F)[C@@H](O)C[C@]2(C)[C@@]1(O)C(=O)COP(=O)(O)O was tested. Which outcome did it give?
**A.** The outcome was “inactive”.

**Q.** CCCCCCCCOC(=O)CCCCCCCCC(=O)OCCCCCCCC was tested. Which AC50 did it give?
**A.** The AC50 was 29.9 µM (active).

**Q.** Which outcome does the source give for O=c1c(-c2ccc(O)cc2)coc2cc(O)ccc12 here?
**A.** The outcome was “inactive”.

**Q.** CN1CCN(c2ccccc2/C=C2\SCCN(c3ccc(Cl)c(Cl)c3)C2=O)CC1 was tested. Which AC50 did it give?
**A.** The AC50 was 4.69 µM (active).

**Q.** Which AC50 does the source give for c1ccc2cc3c(ccc4ccccc43)cc2c1 here?
**A.** The AC50 was 1.99 µM (active).

**Q.** CCCCCCCC(=O)O was tested. Which outcome did it give?
**A.** Its outcome is “inactive”.

**Q.** CCN(CC)CCNc1ccc(CNC=O)c2sc3ccc(OC)cc3c(=O)c12 was tested. Which outcome did it give?
**A.** Its outcome is “inactive”.

**Q.** For CCCCOCCO, which outcome is on record?
**A.** Its outcome is “inactive”.

**Q.** With OCCC(F)(F)C(F)(F)C(F)(F)C(F)(F)C(F)(F)C(F)(F)C(F)(F)C(F)(F)F as the compound, how does the outcome read?
**A.** Its outcome is “inactive”.

**Q.** With COC(=O)CCCCC(=O)OC as the compound, how does the outcome read?
**A.** Its outcome is “inactive”.

**Q.** Which AC50 does the source give for CC#C[C@]1(O)CC[C@H]2[C@@H]3CCC4=CC(=O)CCC4=C3[C@@H](c3ccc(N(C)C)cc3)C[C@@]21C here?
**A.** Its AC50 is 26.4 µM (active).

**Q.** For Cc1cc(CCN2CCN(c3nsc4ccccc34)CC2)cc2c1NC(=O)CC2(C)C, which AC50 is on record?
**A.** The AC50 was 12.6 µM (active).

**Q.** For CCCOc1sc(C(=O)N2CCC(c3cc(CN)ccc3F)CC2)c(C)c1Br, which outcome is on record?
**A.** The outcome was “inactive”.

**Q.** CCC(C)(C)C1CCC(O)CC1 (stereo not given) was tested. Which outcome did it give?
**A.** The outcome was “inactive”.

**Q.** For CCCCCCCCCCCCCCCS(=O)(=O)Oc1ccccc1, which AC50 is on record?
**A.** The AC50 was 5.56 µM (active).

**Q.** Which AC50 does the source give for N#C[C@@H]1CC(F)(F)CN1C(=O)CNC1CC2CCC(C1)N2c1ncccn1 (stereo not given in full) here?
**A.** Its AC50 is 64.4 µM (active).

**Q.** How did the AC50 turn out when Oc1cc2ccccc2c2ccccc12 was run?
**A.** The AC50 was 22.4 µM (active).

**Q.** How did the outcome turn out when C=C(C)C(=O)OCCC(F)(F)C(F)(F)C(F)(F)C(F)(F)C(F)(F)C(F)(F)F was run?
**A.** Its outcome is “inactive”.
